The first experiment deals with EEA1 (UniProt Q15075). The experiment in a line: cross-linking mass spectrometry. The settings on record: DMTMM.
EEA1, sequence (Q15075 whole entry): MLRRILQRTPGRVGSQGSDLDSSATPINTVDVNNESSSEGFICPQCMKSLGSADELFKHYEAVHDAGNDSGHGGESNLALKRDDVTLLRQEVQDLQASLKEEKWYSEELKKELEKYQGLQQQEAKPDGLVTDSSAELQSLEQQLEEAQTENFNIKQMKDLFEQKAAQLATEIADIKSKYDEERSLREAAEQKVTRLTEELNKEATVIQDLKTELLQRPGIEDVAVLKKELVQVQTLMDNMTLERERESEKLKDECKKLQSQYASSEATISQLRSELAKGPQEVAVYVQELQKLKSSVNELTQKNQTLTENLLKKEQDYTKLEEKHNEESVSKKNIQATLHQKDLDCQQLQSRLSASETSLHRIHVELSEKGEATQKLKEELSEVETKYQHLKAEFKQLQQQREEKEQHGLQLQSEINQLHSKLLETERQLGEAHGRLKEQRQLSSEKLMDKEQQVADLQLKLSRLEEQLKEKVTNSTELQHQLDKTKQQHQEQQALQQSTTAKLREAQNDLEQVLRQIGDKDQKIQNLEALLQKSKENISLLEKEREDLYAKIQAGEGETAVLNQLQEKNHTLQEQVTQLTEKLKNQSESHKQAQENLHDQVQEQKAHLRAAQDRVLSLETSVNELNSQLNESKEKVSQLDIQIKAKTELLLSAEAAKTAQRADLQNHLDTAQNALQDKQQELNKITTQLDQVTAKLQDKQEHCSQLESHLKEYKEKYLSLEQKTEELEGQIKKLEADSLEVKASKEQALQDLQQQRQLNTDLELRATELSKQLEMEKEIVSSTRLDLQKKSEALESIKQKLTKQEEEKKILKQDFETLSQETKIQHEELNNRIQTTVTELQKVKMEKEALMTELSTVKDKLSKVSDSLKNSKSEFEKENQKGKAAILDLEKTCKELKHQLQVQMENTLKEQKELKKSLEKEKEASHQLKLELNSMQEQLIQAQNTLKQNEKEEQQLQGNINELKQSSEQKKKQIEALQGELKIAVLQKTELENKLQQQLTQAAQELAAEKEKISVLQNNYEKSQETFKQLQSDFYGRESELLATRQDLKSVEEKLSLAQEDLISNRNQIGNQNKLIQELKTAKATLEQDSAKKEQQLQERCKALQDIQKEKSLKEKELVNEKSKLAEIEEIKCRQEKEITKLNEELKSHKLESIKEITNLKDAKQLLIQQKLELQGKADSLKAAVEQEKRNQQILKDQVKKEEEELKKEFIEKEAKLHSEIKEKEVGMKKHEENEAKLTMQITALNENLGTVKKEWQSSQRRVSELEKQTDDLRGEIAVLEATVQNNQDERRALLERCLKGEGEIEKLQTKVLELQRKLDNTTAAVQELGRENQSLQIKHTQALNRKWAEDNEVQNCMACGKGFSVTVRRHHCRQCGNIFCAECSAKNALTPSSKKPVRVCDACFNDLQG
ZNF638, Q14966, sequence (Q14966 whole entry): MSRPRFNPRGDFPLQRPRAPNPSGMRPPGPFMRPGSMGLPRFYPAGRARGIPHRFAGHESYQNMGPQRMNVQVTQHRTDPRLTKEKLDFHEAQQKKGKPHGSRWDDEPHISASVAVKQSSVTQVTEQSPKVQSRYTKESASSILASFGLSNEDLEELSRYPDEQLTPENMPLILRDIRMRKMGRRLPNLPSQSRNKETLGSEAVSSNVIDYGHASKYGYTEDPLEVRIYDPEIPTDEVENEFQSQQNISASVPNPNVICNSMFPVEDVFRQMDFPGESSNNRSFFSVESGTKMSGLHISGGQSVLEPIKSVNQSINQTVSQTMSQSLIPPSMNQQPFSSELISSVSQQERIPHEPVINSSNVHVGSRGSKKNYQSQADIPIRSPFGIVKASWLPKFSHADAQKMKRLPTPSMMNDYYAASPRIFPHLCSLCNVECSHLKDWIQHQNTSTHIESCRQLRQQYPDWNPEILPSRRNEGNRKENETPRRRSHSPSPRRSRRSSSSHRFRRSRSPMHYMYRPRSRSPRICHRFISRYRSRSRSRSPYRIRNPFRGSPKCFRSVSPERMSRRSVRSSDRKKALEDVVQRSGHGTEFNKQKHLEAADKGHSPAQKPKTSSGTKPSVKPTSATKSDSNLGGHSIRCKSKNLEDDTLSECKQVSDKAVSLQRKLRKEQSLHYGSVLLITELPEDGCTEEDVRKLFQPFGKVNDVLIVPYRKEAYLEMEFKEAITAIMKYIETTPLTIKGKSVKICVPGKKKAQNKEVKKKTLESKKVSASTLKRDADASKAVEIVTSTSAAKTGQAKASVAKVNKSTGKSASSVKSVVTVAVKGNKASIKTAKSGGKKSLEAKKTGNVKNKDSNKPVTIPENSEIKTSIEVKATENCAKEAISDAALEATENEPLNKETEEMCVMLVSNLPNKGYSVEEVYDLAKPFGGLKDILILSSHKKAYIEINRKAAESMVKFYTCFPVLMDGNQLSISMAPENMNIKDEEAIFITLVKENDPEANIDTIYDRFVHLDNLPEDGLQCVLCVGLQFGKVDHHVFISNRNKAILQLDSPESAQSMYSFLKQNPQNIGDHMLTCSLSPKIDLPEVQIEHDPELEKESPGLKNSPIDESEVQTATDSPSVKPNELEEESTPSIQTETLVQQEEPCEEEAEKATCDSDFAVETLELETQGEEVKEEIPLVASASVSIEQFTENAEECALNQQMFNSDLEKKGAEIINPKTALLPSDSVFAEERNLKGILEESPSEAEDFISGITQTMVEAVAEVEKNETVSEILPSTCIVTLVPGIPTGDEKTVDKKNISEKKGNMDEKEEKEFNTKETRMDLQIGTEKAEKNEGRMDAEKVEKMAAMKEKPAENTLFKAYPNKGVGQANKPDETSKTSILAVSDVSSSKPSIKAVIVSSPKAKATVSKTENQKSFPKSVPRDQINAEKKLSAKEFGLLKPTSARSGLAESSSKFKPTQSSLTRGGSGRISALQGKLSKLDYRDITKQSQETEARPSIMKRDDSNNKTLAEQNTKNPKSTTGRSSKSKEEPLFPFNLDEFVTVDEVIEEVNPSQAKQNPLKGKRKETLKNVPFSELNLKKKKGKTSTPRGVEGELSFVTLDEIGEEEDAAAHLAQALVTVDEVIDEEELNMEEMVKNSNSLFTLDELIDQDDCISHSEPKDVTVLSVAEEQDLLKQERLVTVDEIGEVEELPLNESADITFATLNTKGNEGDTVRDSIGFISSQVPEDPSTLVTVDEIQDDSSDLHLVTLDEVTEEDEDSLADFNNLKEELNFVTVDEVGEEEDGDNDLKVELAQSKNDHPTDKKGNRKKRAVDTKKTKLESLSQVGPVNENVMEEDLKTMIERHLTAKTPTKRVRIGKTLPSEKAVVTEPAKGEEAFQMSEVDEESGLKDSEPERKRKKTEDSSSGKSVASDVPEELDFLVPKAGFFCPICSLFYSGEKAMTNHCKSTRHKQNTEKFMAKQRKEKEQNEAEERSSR
ROCK2, O75116, sequence (O75116 whole entry): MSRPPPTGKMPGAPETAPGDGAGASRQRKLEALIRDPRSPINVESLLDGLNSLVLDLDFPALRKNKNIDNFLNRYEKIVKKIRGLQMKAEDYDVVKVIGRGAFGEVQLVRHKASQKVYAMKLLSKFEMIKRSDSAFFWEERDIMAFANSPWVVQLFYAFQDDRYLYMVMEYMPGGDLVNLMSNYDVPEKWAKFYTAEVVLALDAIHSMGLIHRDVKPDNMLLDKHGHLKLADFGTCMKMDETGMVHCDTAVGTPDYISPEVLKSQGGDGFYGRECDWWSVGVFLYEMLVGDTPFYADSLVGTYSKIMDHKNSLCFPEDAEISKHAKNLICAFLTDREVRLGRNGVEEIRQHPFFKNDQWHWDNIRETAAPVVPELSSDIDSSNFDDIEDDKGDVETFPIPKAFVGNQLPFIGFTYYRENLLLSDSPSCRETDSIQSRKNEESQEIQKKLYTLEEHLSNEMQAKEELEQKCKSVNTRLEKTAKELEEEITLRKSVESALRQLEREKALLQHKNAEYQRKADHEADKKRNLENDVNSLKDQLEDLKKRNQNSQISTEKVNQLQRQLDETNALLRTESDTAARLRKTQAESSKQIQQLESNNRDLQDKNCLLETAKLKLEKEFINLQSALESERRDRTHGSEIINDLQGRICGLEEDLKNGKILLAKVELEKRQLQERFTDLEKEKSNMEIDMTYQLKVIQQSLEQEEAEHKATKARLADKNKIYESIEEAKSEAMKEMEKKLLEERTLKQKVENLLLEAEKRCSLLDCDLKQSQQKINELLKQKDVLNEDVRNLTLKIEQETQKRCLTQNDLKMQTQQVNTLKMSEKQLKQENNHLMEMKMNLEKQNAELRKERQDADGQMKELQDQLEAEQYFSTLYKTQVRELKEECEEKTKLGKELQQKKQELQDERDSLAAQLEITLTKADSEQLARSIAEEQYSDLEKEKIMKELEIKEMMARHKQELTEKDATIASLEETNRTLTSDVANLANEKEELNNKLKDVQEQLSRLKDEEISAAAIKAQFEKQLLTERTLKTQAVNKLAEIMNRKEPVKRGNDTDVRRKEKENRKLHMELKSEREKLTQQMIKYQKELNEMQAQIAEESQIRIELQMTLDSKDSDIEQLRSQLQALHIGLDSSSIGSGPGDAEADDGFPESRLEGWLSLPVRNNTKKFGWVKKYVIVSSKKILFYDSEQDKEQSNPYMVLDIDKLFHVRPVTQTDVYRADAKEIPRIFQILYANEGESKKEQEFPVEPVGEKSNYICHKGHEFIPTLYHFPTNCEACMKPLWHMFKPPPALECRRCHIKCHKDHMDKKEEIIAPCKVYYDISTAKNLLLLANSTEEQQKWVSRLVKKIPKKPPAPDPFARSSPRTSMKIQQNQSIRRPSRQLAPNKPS
RAB9A, P51151, sequence (P51151 whole entry): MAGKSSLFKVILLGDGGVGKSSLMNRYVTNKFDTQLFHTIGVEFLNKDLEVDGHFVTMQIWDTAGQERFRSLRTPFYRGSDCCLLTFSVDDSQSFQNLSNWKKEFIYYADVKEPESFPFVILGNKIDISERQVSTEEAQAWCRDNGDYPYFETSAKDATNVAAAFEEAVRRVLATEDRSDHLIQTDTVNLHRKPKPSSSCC
As for DMD, P11532, the cross-linked residues entry is recorded as “E2453 - K227”.

In the case of ACADL, P28330, the cross-linked residues entry was “K92 - D1321”.

With ZNF638, Q14966, the cross-linked residues result was “K951 - E91”.

NEB, P20929: the cross-linked residues entry was “K8264 - E1248”.

The experiment is the same for the next values; noted with them: DSSO.
DST, Q03001: the cross-linked residues result was “K3770 - K995”.

On to RAB9A, P51151, for which the cross-linked residues result is listed as “K4 - K1340”.

In the case of TPM4, P67936, the cross-linked residues result is given as “K215 - K370”.

On to ROCK2, O75116, for which the cross-linked residues result is reported as “K780 - K303”.

The values are drawn from paper doi:10.1101/2025.02.07.636106.
